Several values for one entry are separate records, joined by “and”; a condition that tells them apart may be missing. Equal entries are not always repeated. Among all 5,500 compounds or so, about 2,000 (36%) were called active. Roughly 18% stayed inconclusive and do not appear here. No stated cut-off is given here; in the data, active means normalized growth mostly below about 0.91 (no sharp cut-off); inconclusive means no clear call, values can overlap the other calls; inactive means mostly above about 0.92. This is one part of the list.
Assay: chemical genetic growth profiling, strain panel (AID 1159580);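 further: tested at 20 µM; growth read once vehicle control cultures reached saturation at 30 °C; 1 = growth at the plate median or of vehicle wells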
Settings: S. cerevisiae deletion strains, growth OD

Measured: normalized growth

Oc1cc(O)c2c(c1)O[C@H](c1ccc(O)c(O)c1)[C@@H](O)C2
inactive: locus YAL021C, strain ccr4, stronger effect = lower value 1.03 | locus YAL026C, strain drs2, stronger effect = lower value 1.01 | locus YAL030W, strain snc1, stronger effect = lower value 1.01 | locus YBL061C, strain skt5, stronger effect = lower value 1.01 | locus YBR009C, strain hhf1, stronger effect = lower value 0.993 | locus YBR021W, strain FUR4, stronger effect = lower value 1.05 | locus YBR023C, strain chs3, stronger effect = lower value 1.02 | locus YBR171W, strain sec66, stronger effect = lower value 1.01 | locus YBR229C, strain ROT2, stronger effect = lower value 0.957 | locus YBR231C, strain swc5, stronger effect = lower value 1.01 | locus YBR279W, strain paf1, stronger effect = lower value 1.01 | locus YCL011C, strain gbp2, stronger effect = lower value 1.01 | locus YCL016C, strain dcc1, stronger effect = lower value 1.01 | locus YCL029C, strain bik1, stronger effect = lower value 0.972 | locus YCL061C, strain MRC1, stronger effect = lower value 1.01 | locus YCL069W, strain vba3, stronger effect = lower value 1 | locus YCR088W, strain abp1, stronger effect = lower value 1.01 | locus YDL005C, strain med2, stronger effect = lower value 1.01 | locus YDL035C, strain GPR1, stronger effect = lower value 0.985 | locus YDL040C, strain nat1, stronger effect = lower value 1 | locus YDL074C, strain BRE1, stronger effect = lower value 1 | locus YDL101C, strain DUN1, stronger effect = lower value 0.979 | locus YDL185W, strain tfp1, stronger effect = lower value 0.978 | locus YDL192W, strain arf1, stronger effect = lower value 0.992 | locus YDR001C, strain nth1, stronger effect = lower value 0.994 | locus YDR069C, strain doa4, stronger effect = lower value 1.02 | locus YDR101C, strain arx1, stronger effect = lower value 1.03 | locus YDR137W, strain rgp1, stronger effect = lower value 1.03 | locus YDR159W, strain sac3, stronger effect = lower value 1 | locus YDR162C, strain NBP2, stronger effect = lower value 0.962 | locus YDR195W, strain ref2 0.972 | locus YDR297W, strain sur2, stronger effect = lower value 1.01 | locus YDR318W, strain mcm21, stronger effect = lower value 0.981 | locus YDR334W, strain swr1, stronger effect = lower value 1 | locus YDR335W, strain msn5, stronger effect = lower value 1.01 | locus YDR388W, stronger effect = lower value 0.963 | locus YDR392W, strain spt3, stronger effect = lower value 0.981 | locus YDR502C, strain sam2, stronger effect = lower value 1.01 | locus YEL003W, strain gim4, stronger effect = lower value 1.02 | locus YEL037C, strain rad23, stronger effect = lower value 1.01 | locus YEL061C, strain CIN8 (second series), stronger effect = lower value 1 | locus YEL061C, strain CIN8, stronger effect = lower value 0.988 | locus YER015W, strain faa2, stronger effect = lower value 1 | locus YER016W, strain bim1, stronger effect = lower value 0.997 | locus YER110C, stronger effect = lower value 0.98 | locus YER111C, strain swi4, stronger effect = lower value 0.988 | locus YER155C, strain BEM2 (second series), stronger effect = lower value 1.01 | locus YER155C, strain BEM2, stronger effect = lower value 0.991 | locus YER167W, strain BCK2, stronger effect = lower value 0.994 | locus YFR010W, strain ubp6, stronger effect = lower value 1.02 | locus YGL078C, strain dbp3, stronger effect = lower value 0.99 | locus YGL086W, strain mad1, stronger effect = lower value 1.04 | locus YGL167C, strain pmr1, stronger effect = lower value 1.01 | locus YGL173C, strain kem1, stronger effect = lower value 1.01 | locus YGL227W, strain vid30, stronger effect = lower value 1 | locus YGL240W, strain doc1, stronger effect = lower value 1.01 | locus YGL248W, strain PDE1, stronger effect = lower value 0.988 | locus YGL253W, strain hxk2, stronger effect = lower value 1.01 | locus YGR078C, strain PAC10, stronger effect = lower value 0.976 | locus YGR135W, strain pre9, stronger effect = lower value 0.966 | locus YGR252W, strain gcn5, stronger effect = lower value 0.947 | locus YHR013C, strain ard1, stronger effect = lower value 0.984 | locus YHR027C, strain rpn1, stronger effect = lower value 1.01 | locus YHR030C, strain SLT2, stronger effect = lower value 0.996 and 0.983 | locus YHR079C, strain IRE1 (second series), stronger effect = lower value 0.979 | locus YHR079C, strain IRE1, stronger effect = lower value 0.974 | locus YHR094C, strain hxt1, stronger effect = lower value 0.972 | locus YHR129C, strain ARP1, stronger effect = lower value 0.998 | locus YHR142W, strain chs7, stronger effect = lower value 1.03 | locus YHR200W, strain rpn10, stronger effect = lower value 0.975 | locus YIL066C, strain RNR3, stronger effect = lower value 0.992 | locus YIL073C, strain SPO22, stronger effect = lower value 1.02 | locus YIL125W, strain kgd1, stronger effect = lower value 1 | locus YIR030C, strain dcg1, stronger effect = lower value 0.994 | locus YJL092W, strain hpr5, stronger effect = lower value 1 | locus YJL095W, strain BCK1 (second series), stronger effect = lower value 1 | locus YJL095W, strain BCK1, stronger effect = lower value 0.977 and 0.984 | locus YJL115W, strain asf1, stronger effect = lower value 1 | locus YJL129C, strain trk1, stronger effect = lower value 1.01 | locus YJL134W, strain LCB3, stronger effect = lower value 0.989 | locus YJL154C, strain vps35, stronger effect = lower value 1 | locus YJL164C, strain tpk1, stronger effect = lower value 1.01 | locus YJL166W, strain qcr8, stronger effect = lower value 1.02 | locus YJL168C, strain set2, stronger effect = lower value 0.99 | locus YJL187C, strain SWE1 (second series), stronger effect = lower value 0.971 | locus YJL187C, strain SWE1, stronger effect = lower value 1.01 | locus YJR043C, strain POL32, stronger effect = lower value 1.01

Reference: PubChem BioAssay AID1159580 (chemical genetic matrix, 2015)
